Inconclusive results are not listed. Active and inactive are the calls of the source. The calls were made as follows, unless noted: active = hit-call score of the fitted dose curve at least 0.9, where 1 is the maximum; inconclusive = response in the unintended direction; inactive = score below 0.9.
Assays:
[1] = target: Estrogen receptor beta (Homo sapiens) (UniProt Q92731); assay: ATG_hERb_XSP2: Attagene TRANS-FACTORIAL Multi-Species (XSP2) HepG2 Assay for human Estrogen Receptor (ERb) (AID 2283813);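 also: actives raise reporter mRNA above DMSO so AC50 reflects agonist induction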
Estrogen receptor beta (Homo sapiens), sequence (Q92731 whole entry, looked up, the tested form may be a part): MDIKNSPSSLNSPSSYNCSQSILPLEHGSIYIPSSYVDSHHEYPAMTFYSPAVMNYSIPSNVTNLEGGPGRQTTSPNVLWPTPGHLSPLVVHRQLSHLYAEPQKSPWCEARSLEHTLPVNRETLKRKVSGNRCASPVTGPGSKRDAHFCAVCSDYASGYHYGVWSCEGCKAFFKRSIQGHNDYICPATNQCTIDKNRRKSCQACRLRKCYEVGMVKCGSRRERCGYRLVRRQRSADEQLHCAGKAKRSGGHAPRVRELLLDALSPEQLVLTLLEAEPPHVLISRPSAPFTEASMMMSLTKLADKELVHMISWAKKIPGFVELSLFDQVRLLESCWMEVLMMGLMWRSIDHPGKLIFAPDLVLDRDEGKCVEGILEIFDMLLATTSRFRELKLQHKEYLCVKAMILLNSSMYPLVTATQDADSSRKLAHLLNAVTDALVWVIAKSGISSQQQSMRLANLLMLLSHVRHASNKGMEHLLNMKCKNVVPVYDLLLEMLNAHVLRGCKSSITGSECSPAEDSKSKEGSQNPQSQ
How it was run: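 HepG2 cells transiently transfected with GAL4-UAS reporter units and chimeric human ERb-Gal4, 24 h exposure. Reporter mRNA quantified by RT-PCR with FAM labelling, HpaI digestion and capillary electrophoresis; gain of signal versus DMSO.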

[2] = target: GAL4 Transcription Factor (Internal Marker), GAL4 (gene 855828) (UniProt P04386); assay: ATG_GAL4_XSP2: Attagene TRANS-FACTORIAL Multi-Species (XSP2) HepG2 Assay for GAL4 Transcription Factor (Internal Marker) (AID 2283814);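 also: GAL4 reporter mRNA background control in MRTU transfected cells not a receptor target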
GAL4 Transcription Factor (Internal Marker), GAL4 (gene 855828), sequence (P04386 whole entry, looked up, the tested form may be a part): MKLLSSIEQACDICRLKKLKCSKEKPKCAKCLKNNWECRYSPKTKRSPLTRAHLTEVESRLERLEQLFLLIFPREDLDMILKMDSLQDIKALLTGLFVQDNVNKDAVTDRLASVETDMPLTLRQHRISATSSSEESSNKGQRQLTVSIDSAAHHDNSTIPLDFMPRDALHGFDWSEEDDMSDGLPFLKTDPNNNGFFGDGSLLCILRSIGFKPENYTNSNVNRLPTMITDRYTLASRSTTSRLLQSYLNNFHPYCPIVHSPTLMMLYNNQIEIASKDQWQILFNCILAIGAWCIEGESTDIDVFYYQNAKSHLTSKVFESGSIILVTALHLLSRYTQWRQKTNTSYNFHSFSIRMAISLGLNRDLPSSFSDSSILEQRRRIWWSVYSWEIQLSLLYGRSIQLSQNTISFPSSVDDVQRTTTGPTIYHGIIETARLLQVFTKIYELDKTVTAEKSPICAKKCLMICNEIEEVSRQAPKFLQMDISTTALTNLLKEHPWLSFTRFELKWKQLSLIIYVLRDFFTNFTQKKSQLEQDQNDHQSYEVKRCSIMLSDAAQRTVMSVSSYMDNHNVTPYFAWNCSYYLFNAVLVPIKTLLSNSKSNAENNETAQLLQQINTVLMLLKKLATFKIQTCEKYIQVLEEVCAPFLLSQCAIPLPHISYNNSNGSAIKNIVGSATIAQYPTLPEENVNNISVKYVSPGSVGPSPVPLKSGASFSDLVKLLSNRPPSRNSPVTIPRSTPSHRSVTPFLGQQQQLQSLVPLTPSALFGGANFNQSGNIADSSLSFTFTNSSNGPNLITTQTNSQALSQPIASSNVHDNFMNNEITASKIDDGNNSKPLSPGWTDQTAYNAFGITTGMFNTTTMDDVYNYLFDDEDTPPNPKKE
How it was run: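 HepG2 cells transiently transfected with GAL4-UAS reporter units, stimulated with 3 nM 6-alpha-fluorotestosterone plus 1.5 nM norgestrel, dosed 24 h. Reporter mRNA by RT-PCR/capillary electrophoresis; gain-of-signal fit versus DMSO, background control.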

[3] = system: turtle Androgen Receptor (AR), gene 101947425; assay: ATG_trAR_XSP2: Attagene TRANS-FACTORIAL Multi-Species (XSP2) HepG2 Assay for turtle Androgen Receptor (AR) (AID 2283815)
How it was run: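 HepG2 cells transiently transfected with GAL4-UAS reporter units for chimeric NR-Gal4 receptors; 24 h dosing in presence of 3 nM 6-alpha-fluorotestosterone and 1.5 nM norgestrel. Reporter mRNA by RT-PCR and capillary electrophoresis, gain of signal versus DMSO.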

[4] = target: chicken Estrogen Receptor (ERa), ESR1 (gene 396099) (UniProt P06212); assay: ATG_chERa_XSP2: Attagene TRANS-FACTORIAL Multi-Species (XSP2) HepG2 Assay for chicken Estrogen Receptor (ERa) (AID 2283817);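 also: actives raise reporter signal above DMSO so AC50 reflects ER activation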
chicken Estrogen Receptor (ERa), ESR1 (gene 396099), sequence (P06212 whole entry, looked up, the tested form may be a part): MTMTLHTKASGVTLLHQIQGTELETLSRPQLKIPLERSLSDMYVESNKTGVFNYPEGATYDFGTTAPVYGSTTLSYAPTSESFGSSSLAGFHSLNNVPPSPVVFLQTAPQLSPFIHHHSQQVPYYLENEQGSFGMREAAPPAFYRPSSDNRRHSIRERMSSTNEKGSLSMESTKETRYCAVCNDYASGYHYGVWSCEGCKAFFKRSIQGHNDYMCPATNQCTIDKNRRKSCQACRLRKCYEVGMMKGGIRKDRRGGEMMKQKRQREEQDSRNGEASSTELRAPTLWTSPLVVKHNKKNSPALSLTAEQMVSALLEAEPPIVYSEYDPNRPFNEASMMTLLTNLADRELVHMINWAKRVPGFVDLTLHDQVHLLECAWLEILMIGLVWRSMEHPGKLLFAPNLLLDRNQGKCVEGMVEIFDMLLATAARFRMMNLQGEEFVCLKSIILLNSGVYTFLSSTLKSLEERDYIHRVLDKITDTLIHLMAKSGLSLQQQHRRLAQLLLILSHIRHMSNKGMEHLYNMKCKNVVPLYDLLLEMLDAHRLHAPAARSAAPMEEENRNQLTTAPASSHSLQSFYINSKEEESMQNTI
How it was run: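 Transiently transfected HepG2 cells expressing chimeric chicken ERa-GAL4 reporter units, dosed 24 h with 3 nM 6-alpha-fluorotestosterone and 1.5 nM norgestrel present. Reporter mRNA measured by RT-PCR and capillary electrophoresis; gain-of-signal fitted relative to DMSO.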

[5] = system: zebrafish Estrogen Receptor (ER2a), gene 317734; assay: ATG_zfER2a_XSP2: Attagene TRANS-FACTORIAL Multi-Species (XSP2) HepG2 Assay for zebrafish Estrogen Receptor (ER2a) (AID 2283818);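 also: hits raise reporter mRNA so AC50 reflects activation of zebrafish ER2a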
How it was run: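 HepG2 cells transiently transfected with GAL4-UAS reporter units and chimeric zebrafish ER2a-Gal4, exposed 24 h; medium contains 3 nM 6-alpha-fluorotestosterone and 1.5 nM norgestrel. Reporter mRNA quantified by RT-PCR, HpaI digestion, capillary electrophoresis; gain versus DMSO.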

[6] = system: chicken Androgen Receptor (AR), gene 422165; assay: ATG_chAR_XSP2: Attagene TRANS-FACTORIAL Multi-Species (XSP2) HepG2 Assay for chicken Androgen Receptor (AR) (AID 2283819);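 also: hits raise reporter mRNA above DMSO so potency is for activation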
How it was run: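 HepG2 cells transiently transfected with chicken AR–GAL4 chimeric reporter constructs, stimulated with 3 nM 6-alpha-fluorotestosterone plus 1.5 nM norgestrel, dosed 24 h. Reporter mRNA quantified by RT-PCR and capillary electrophoresis; gain of signal fitted versus DMSO.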

[7] = system: frog Estrogen Receptor (ER), gene 398734; assay: ATG_frER1_XSP2: Attagene TRANS-FACTORIAL Multi-Species (XSP2) HepG2 Assay for frog Estrogen Receptor (ER) (AID 2283821);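 also: hits raise reporter mRNA above DMSO baseline so potency means agonist or activator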
How it was run: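 HepG2 cells transiently transfected with GAL4-UAS reporter units expressing a chimeric frog ER-Gal4 protein; 24 h exposure. Reporter mRNA quantified by RT-PCR, fluorescent labelling and capillary electrophoresis; gain of signal fitted against DMSO baseline.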

[8] = system: zebrafish Estrogen Receptor (ER2b), gene 317733; assay: ATG_zfER2b_XSP2: Attagene TRANS-FACTORIAL Multi-Species (XSP2) HepG2 Assay for zebrafish Estrogen Receptor (ER2b) (AID 2283823);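 also: fitted upward as reporter gain over DMSO so potency reflects activation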
How it was run: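 Transcriptional induction measured as reporter mRNA (RT-PCR, fluorescent capillary electrophoresis) in transiently transfected HepG2 cells after 24 h dosing; DMSO served as negative control and baseline.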

[9] = target: Estrogen receptor (Homo sapiens) (UniProt P03372); assay: ATG_hERa_XSP2: Attagene TRANS-FACTORIAL Multi-Species (XSP2) HepG2 Assay for human Estrogen Receptor (ERa) (AID 2283827)
Estrogen receptor (Homo sapiens), sequence (P03372 whole entry, looked up, the tested form may be a part): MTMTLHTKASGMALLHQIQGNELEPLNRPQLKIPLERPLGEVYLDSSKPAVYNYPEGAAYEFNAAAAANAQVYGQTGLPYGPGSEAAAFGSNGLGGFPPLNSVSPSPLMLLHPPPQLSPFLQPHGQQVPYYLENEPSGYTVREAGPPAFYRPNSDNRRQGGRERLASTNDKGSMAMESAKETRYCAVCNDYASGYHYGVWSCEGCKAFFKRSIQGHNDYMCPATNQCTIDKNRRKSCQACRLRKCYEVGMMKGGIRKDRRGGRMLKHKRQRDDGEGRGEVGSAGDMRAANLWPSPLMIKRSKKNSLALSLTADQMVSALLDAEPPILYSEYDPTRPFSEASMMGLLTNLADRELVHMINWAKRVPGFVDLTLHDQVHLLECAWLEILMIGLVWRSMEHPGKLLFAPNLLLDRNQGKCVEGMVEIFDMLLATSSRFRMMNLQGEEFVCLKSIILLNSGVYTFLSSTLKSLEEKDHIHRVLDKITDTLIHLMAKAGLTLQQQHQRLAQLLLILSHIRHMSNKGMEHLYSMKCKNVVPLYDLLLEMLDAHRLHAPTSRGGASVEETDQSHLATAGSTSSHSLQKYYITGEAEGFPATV
How it was run: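 HepG2 cells transiently transfected with multiplexed GAL4-UAS reporters driven by chimeric receptor-Gal4 proteins, dosed 24 h with 3 nM 6-alpha-fluorotestosterone and 1.5 nM norgestrel present. Reporter mRNA by RT-PCR and capillary electrophoresis; gain-of-signal fit versus DMSO.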

[10] = system: frog Estrogen Receptor (ER2), gene 100174814; assay: ATG_frER2_XSP2: Attagene TRANS-FACTORIAL Multi-Species (XSP2) HepG2 Assay for frog Estrogen Receptor (ER2) (AID 2283828)
How it was run: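 HepG2 cells transiently transfected with multiplexed GAL4-UAS reporter units expressing chimeric frog ER2–Gal4 protein; reporter mRNA measured 24 h after chemical dosing by RT-PCR, fluorescent labeling and capillary electrophoresis. Gain-of-signal fitted relative to DMSO baseline.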

[11] = target: Peroxisome proliferator-activated receptor gamma (Homo sapiens) (UniProt P37231); assay: ATG_hPPARg_XSP2: Attagene TRANS-FACTORIAL Multi-Species (XSP2) HepG2 Assay for human Peroxisome Proliferator-activated Receptor gamma (PPARg) (AID 2283829);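 also: actives raise reporter mRNA above DMSO so AC50 reflects PPARg activation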
Peroxisome proliferator-activated receptor gamma (Homo sapiens), sequence (P37231 whole entry, looked up, the tested form may be a part): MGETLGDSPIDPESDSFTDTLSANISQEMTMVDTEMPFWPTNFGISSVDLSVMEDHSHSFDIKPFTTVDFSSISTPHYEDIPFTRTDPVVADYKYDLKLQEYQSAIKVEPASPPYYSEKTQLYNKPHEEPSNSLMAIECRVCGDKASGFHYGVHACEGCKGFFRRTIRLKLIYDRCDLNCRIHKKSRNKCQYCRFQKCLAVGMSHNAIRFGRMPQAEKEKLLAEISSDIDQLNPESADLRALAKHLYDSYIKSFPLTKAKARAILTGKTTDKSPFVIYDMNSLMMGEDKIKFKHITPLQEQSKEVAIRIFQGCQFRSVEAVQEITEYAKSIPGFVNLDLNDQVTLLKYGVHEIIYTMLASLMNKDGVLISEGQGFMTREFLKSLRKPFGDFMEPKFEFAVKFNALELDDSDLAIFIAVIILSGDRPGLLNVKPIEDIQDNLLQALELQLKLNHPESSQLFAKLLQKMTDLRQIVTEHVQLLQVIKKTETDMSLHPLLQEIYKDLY
How it was run: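 Human HepG2 cells carried transiently transfected Gal4 reporter units and were treated with chemical for 24 h alongside androgen-receptor stimulants (3 nM 6-alpha-fluorotestosterone, 1.5 nM norgestrel). Reporter transcripts were detected by RT-PCR with capillary electrophoresis, analysed in the positive direction against DMSO.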

[12] = target: mouse Peroxisome Proliferator-activated Receptor gamma (PPARg), Pparg (gene 19016) (UniProt P37238); assay: ATG_mPPARg_XSP2: Attagene TRANS-FACTORIAL Multi-Species (XSP2) HepG2 Assay for mouse Peroxisome Proliferator-activated Receptor gamma (PPARg) (AID 2283830);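 also: hits are gains in reporter mRNA above DMSO so AC50 marks activation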
mouse Peroxisome Proliferator-activated Receptor gamma (PPARg), Pparg (gene 19016), sequence (P37238 whole entry, looked up, the tested form may be a part): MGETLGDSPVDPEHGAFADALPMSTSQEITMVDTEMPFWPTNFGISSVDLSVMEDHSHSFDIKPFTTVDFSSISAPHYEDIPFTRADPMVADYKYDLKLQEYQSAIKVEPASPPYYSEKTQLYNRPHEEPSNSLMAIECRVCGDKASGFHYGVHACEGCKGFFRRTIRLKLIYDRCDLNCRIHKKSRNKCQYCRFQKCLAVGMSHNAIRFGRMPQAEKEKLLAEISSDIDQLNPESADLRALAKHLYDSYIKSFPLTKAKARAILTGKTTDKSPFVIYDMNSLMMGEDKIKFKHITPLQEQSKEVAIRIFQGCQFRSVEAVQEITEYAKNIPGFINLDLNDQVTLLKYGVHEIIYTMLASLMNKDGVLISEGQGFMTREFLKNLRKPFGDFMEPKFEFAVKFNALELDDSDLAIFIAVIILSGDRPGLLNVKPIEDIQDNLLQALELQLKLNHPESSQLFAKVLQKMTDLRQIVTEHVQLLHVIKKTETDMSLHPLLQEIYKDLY
How it was run: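 HepG2 cells transiently transfected with GAL4-UAS reporter units for chimeric NR-Gal4 proteins including mouse PPARg, exposed 24 h; medium contained 3 nM 6-alpha-fluorotestosterone and 1.5 nM norgestrel. Reporter mRNA quantified by RT-PCR, HpaI digestion and capillary electrophoresis, vs DMSO.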

[13] = target: Nuclear receptor subfamily 1 group I member 2 (Mus musculus) (UniProt O54915); assay: ATG_mPXR_XSP2: Attagene TRANS-FACTORIAL Multi-Species (XSP1) HepG2 Assay for mouse Pregnane X Receptor (PXR) (AID 2283831)
Nuclear receptor subfamily 1 group I member 2 (Mus musculus), sequence (O54915 whole entry, looked up): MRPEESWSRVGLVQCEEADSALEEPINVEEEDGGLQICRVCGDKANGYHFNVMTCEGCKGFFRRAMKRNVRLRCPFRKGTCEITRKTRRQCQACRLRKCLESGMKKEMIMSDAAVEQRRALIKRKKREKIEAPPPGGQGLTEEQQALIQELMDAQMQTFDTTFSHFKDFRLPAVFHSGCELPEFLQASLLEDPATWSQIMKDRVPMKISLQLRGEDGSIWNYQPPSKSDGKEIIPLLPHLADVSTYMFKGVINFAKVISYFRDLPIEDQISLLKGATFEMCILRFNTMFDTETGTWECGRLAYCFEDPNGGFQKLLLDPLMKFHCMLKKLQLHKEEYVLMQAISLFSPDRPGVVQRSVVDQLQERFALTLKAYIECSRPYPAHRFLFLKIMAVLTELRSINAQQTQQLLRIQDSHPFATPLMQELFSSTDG
How it was run: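 Fluorescence signals from capillary electrophoresis of RT-PCR-amplified reporter mRNA give the readout, gain-of-signal versus DMSO. Transfected HepG2 cells, 24 h dosing, medium contained 3 nM 6-alpha-fluorotestosterone and 1.5 nM norgestrel.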

[14] = system: zebrafish Peroxisome Proliferator-activated Receptor gamma (PPARg), gene 557037; assay: ATG_zfPPARg_XSP2: Attagene TRANS-FACTORIAL Multi-Species (XSP2) HepG2 Assay for zebrafish Peroxisome Proliferator-activated Receptor gamma (PPARg) (AID 2283833);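 also: reporter mRNA from a zebrafish PPARg GAL4 chimera measured by RT-PCR and capillary electrophoresis; actives increase reporter signal over DMSO so AC50 reflects activation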
How it was run: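 HepG2, transient MRTU transfection, 24 h compound; zfPPARg-GAL4 reporter mRNA by RT-PCR + capillary electrophoresis; gain-of-signal vs DMSO.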

[15] = system: turtle Thyroid Hormone Receptor, alpha (TRa), gene 101949057; assay: ATG_trTRa_XSP2: Attagene TRANS-FACTORIAL Multi-Species (XSP1) HepG2 Assay for turtle Thyroid Hormone Receptor, alpha (TRa) (AID 2283834);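 also: hits raise reporter mRNA over the DMSO baseline so AC50 marks activators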
How it was run: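 Multiplexed TRANS reporter assay; HepG2 carrying NR-Gal4 constructs treated 24 h. mRNA of the GAL4-UAS reporter quantified via labelled RT-PCR fragments on a genetic analyzer, vs DMSO negative control.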

[16] = ATG_M_61_XSP2: Attagene TRANS-FACTORIAL Multi-Species (XSP2) HepG2 Assay for M61 Transcription Factor (Internal Marker) (AID 2283835; active = hit-call score of the fitted dose curve at least 0.9, where 1 is the maximum; inactive = score below 0.9;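 also: active means a rise in signal above the DMSO baseline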)
How it was run: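 HepG2 cells transiently transfected with multiple GAL4-UAS reporter units; reporter mRNA measured 24 h after dosing by RT-PCR, fluorescent labelling and capillary electrophoresis. Medium contained 3 nM 6-alpha-fluorotestosterone and 1.5 nM norgestrel; internal marker, DMSO baseline.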

Measured: AC50

C=CCc1cc(S(=O)(=O)c2ccc(O)c(CC=C)c2)ccc1O
active: [4] 3.5 µM | [6] 8.4 µM | [7] 8.79 µM | [8] 17.4 µM | [9] 2.71 µM | [11] 5.26 µM | [12] 19.2 µM
inactive: all other assays above

— PubChem BioAssay (EPA / NIEHS)
